The supplement of paper PMC3724861
The sample as a whole holds a higher share of hits than the screen did. The hit rate among all sequences tested is not known here. Unmarked numbers belong to inactive results.

What follows are sequences tested on T1, Caupolican (Caup) homeodomain DNA-binding domain (assay: PBM E-score (8-mer, recovered from the published 9-mer minima) (E-score (dimensionless, -0.5 to 0.5)); Drosophila protein; higher = stronger relative binding preference, active = 0.31 or more).
T1 sequence: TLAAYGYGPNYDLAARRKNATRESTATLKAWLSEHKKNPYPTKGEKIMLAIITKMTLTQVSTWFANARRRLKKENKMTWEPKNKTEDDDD
In short: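 An enrichment score, with higher meaning stronger, expresses relative binding preference for each short DNA word. The protein used was Caup's homeodomain DNA-binding domain (residues 214-303), produced by in vitro transcription and translation and tested at 100 nM on custom-designed protein binding microarrays. The 8-mer values were recovered from published 9-mer scores, each equal to the lower of its two constituent 8-mer scores.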

Sequence | PBM E-score
AATTAGAG | 0.00042
AACAAAAA | 0.141
AATGTAAG | 0.214
ACCTCAAA | -0.032
AAAGTCAC | 0.0854
CACATGAA | 0.226
AGTCTAAG | 0.0473
CCATGTTC | 0.368 (active)
CGTACAAG | 0.37 (active)
CACTTGGA | 0.0572
ACATGTAT | 0.469 (active)
ACAACATC | 0.356 (active)
TTGTAAAA | 0.275
AAAACAAC | 0.214
CCATGTAC | 0.411 (active)
CCCACAGG | -0.142
ATAGACAG | 0.16
AAACATCG | 0.217
ACATGACA | ≥ 0.43 (active)
GCCGGGTA | -0.161
AGAACAAG | 0.329 (active)
AGGACAAG | 0.254
AGAACAAC | 0.229
ACATGCGC | 0.288
AACCAACT | 0.143
ATCACATA | 0.239

Sequence | PBM E-score
ACAAGTTA | 0.325 (active)
CCCCAAAC | -0.0197
TCAGTACA | 0.313 (active)
GTACACCA | 0.238
ACATATAT | 0.343 (active)
CCACAGGA | -0.0146
CAACGTGA | 0.0867
GCAAAGGC | -0.087
AGGTTCAC | -0.0392
ACATGTTA | 0.452 (active)
CAATTACC | -0.00996
GACGTGAA | -0.0186
ATGTCGCC | 0.208
CAATGTAG | 0.182
CCTCCAAC | -0.102
GCATGACA | 0.21
AACACGCT | 0.267
CACTACAA | 0.266
CCTACATA | 0.153
CATGAACG | 0.0839
AAGTCAAA | 0.0275
ACTTGAAC | 0.132
TAGCAAGA | 0.142
ACACGACT | 0.251
CCCATGTC | 0.309
CGTATCAC | 0.101

Sequence | PBM E-score
ATATTACC | 0.186
ACCACATG | 0.212
ATATGTGA | 0.25
ACAATCCG | 0.117
CATGACAA | 0.283
TAGTTACA | 0.311 (active)
CCTGAGCG | -0.215
CCGCGTTA | -0.054
GATTGTAC | 0.235
ATGACAAA | 0.248
ATAACACA | 0.305
ACAAGCAT | 0.377 (active)
AGCCCTCA | -0.12
ACGTGTTC | 0.279
CGTCGTTC | 0.0474
CACATGCA | 0.166
CAGATGTA | 0.247
TGACAGCA | 0.185
CCTGTCAC | 0.144
ATGTAATA | 0.383 (active)
AATCATGA | 0.164
GTGGCGAA | -0.0979
GATGTTAA | 0.28
GATGTCGA | 0.217
CCTGTTAA | 0.188
AATAAATA | 0.202

Sequence | PBM E-score
CGTATCAA | 0.0341
ACCATGCT | 0.14
AACATAAG | 0.268
AATTGTAA | 0.209
AATGTTAG | 0.253
ATCCTGAG | -0.0222
ACAGGAGT | 0.0982
GAAAGCAC | 0.0573
AATCTTAG | -0.0734
ATTACTCA | 0.112
GTTGTCCA | ≥ 0.336 (active)
AGACCCAA | -0.131
GGTATTGA | 0.058
TTGTTAAA | 0.23
AGTACAAT | 0.292
CTGATGTC | 0.212
TGACATCA | ≥ 0.333 (active)
ACATATTC | 0.329 (active)
TAAGTAAA | 0.0166
ACGTTCGG | -0.177
ATGTCCAG | 0.2
ATTCCTTA | 0.0011
TTACACAA | 0.311 (active)
CTGTAATC | 0.162
GTCGTATA | 0.165
AATAGAGA | 0.041

Sequence | PBM E-score
TAAGTAGA | 0.11
AAGTACAT | 0.402 (active)
CATGTACG | 0.409 (active)
CTTGTGTA | ≥ 0.341 (active)
AGTGTACA | 0.337 (active)
CTATGTCA | 0.307
CTGTATAC | 0.246
ATGCGGGA | -0.0659
GTGACACA | 0.245
AGAGTCCC | -0.228
CACACGAA | 0.0926
CTACATAA | 0.22
AAGCTGTG | 0.00524
TAAGGGGA | -0.0541
TGCGCTAA | 0.0295
AGTGGTGG | -0.0979
CCGTGTAG | 0.286
AATTACAG | 0.244
CTCGGACA | 0.086
GAATGTAC | 0.165
CGATCATC | 0.0443
CTGTATTA | 0.159
TACGTGGA | -0.086
AACAAGCC | 0.176
CACGAACA | 0.27
ATCGCTTG | -0.0165

Sequence | PBM E-score
ATTCAGTC | 0.00318
CGTACACA | 0.255
GAATGTCC | 0.145
AAAACACG | 0.303
ACGATTTG | 0.11
GTGTGTTA | 0.275
AGGTTGTG | 0.133
GCCGTGAA | -0.0891
AACACTAC | 0.222
GGCATGTA | 0.378 (active)
AACAAGCT | 0.312 (active)
CCCATGGA | 0.021
ATACAAGC | 0.316 (active)
CTATTACA | 0.346 (active)
ATTAGTTC | 0.154
CACAAGGA | 0.109
GCATTTAA | 0.11
ACCCCGCA | -0.142
GCTGCCGA | -0.282
TAATTACA | 0.335 (active)
CGCTCAGC | -0.138
GCTGCGGA | -0.178
AGCCTGGG | -0.123
ATTGTATC | 0.215
ACAGTTGC | 0.0312
ACGACTGC | -0.0879

Sequence | PBM E-score
AAGCATGG | 0.00906
ATAAACAC | 0.251
ATTACAGA | 0.208
CGTACAAA | 0.18
GGGACATA | 0.113
AATGTCCC | 0.0508
AGGAACAG | 0.0859
ACCAATCC | -0.0418
ATAGACAT | 0.321 (active)
CCCCATGC | -0.233
ACAAACAT | 0.368 (active)
TCGTATAA | 0.121
CTGTACTC | 0.082
TCTATCCA | -0.0275
ATAGTACA | 0.343 (active)
CACGTACA | 0.261
ACGACAAG | ≥ 0.317 (active)
CCGTGTAA | 0.35 (active)
GTACACGA | 0.427 (active)
ATAGTCGG | -0.0656
CTACAAGA | 0.263
TACAGAGA | 0.12
ACCGCGTC | -0.0819
GTATGTAA | 0.369 (active)
CCGCATAG | -0.0554
AATGTTAA | 0.291

Sequence | PBM E-score
GAGTAGTA | 0.0893
AGTTTCAG | -0.0628
CTGATTAC | 0.231
GCGTACAA | 0.256
AAGGAATT | -0.0309
AGCGACAT | 0.325 (active)
AGAACAAT | 0.21
GGACAAGA | 0.264
AGACAACG | 0.231
ATCATGCC | 0.0227
CGTAGACA | 0.122
CACGCACA | 0.0915
AAGTCACA | 0.0474
GAACACGC | 0.254
ATACATAA | 0.348 (active)
CTGCTAGC | -0.102
ACTTTACC | 0.122
ACAAGGAG | 0.224
CAGCTCAA | -0.125
CTGACAAA | 0.132
GATTGACA | 0.276
GAGATAGC | -0.0575
CTGTATCC | 0.2
ACATAACC | 0.22
CACGTGTC | 0.266
AATGTCAG | 0.197

Sequence | PBM E-score
AGACAACA | 0.349 (active)
GCATGTCA | 0.44 (active)
GCGTGTCA | 0.284
ATGTACAC | 0.441 (active)
CACCTTGC | 0.00581
AAGTACAA | 0.327 (active)
AATGCACT | 0.108
ACAATGGC | 0.0838
CGTTATTA | 0.116
GAACAGTA | 0.173
ACGGGTAC | 0.103
GGTGTAAC | 0.205
CGATTACG | 0.101
AGTTTCCA | 0.0163
TAGTACAA | 0.38 (active)
ATGTGTAA | 0.332 (active)
CAACATGG | 0.295
CATGTTGA | 0.38 (active)
AACCGGGA | -0.0571
CCAACAAG | 0.196
